For part of these data: Measured potencies and affinities stand elsewhere.
What was measured:
Staphylococcus aureus = assay: Antibacterial activity against Staphylococcus aureus MRSA ATCC 43300 (CO-ADD:GP_020); MIC in CAMBH media using NBS plates, by Resazurin F(560/590); format: functional; settings: Concentration 20 uM, ASSAY_TEST Inhibition of Bacterial Growth, detection method Resazurin, Fluorescence (ex560/em590), MEDIA CAMHB, plate type 384well, CORNING #3640, time 18 hr
Acinetobacter baumannii = assay: Antibacterial activity against Acinetobacter baumannii ATCC 19606 (CO-ADD:GN_034); MIC in CAMBH media using NBS plates, by Resazurin F(560/590); format: functional; settings: Concentration 20 uM, ASSAY_TEST Inhibition of Bacterial Growth, detection method Resazurin, Fluorescence (ex560/em590), MEDIA CAMHB, plate type 384well, CORNING #3640, time 18 hr
Escherichia coli = assay: Antibacterial activity against Escherichia coli ATCC 25922 (CO-ADD:GN_001); MIC in CAMBH media using NBS plates, by Resazurin F(560/590); format: functional; settings: Concentration 20 uM, ASSAY_TEST Inhibition of Bacterial Growth, detection method Resazurin, Fluorescence (ex560/em590), MEDIA CAMHB, plate type 384well, CORNING #3640, time 18 hr
Klebsiella pneumoniae = settings: Concentration 20 uM; ASSAY_TEST Inhibition of Bacterial Growth; detection method Absorption (OD600); MEDIA CAMHB; plate type 384well; NBS; CORNING #3640; time 18 hr
Candida albicans = settings: 20 µM
Cryptococcus neoformans = settings: Concentration 20 uM; ASSAY_TEST Inhibition of Fungal Growth; detection method Resazurin; Absorption (OD600-OD570); plate type 384well; NBS; CORNING #3640

Structure (SMILES)	Inhibition (Staphylococcus aureus)	Inhibition (Acinetobacter baumannii)	Inhibition (Escherichia coli)	Inhibition (Klebsiella pneumoniae)	Inhibition (Candida albicans)	Inhibition (Cryptococcus neoformans)
CC(=O)Nc1nc(C)c(CCCOc2ccc([N+](=O)[O-])cc2)c(O)n1	4.87%	9.03%	5.24%	2.35%	3.22%	-1.34%
CCOC(=O)c1cnn2c(SC)ncnc12	10.61%	5.37%	-2.6%	12.61%	5.51%	-8.81%
O=C(Nc1cccc([N+](=O)[O-])c1)c1cccc(C(=O)Nc2cccc([N+](=O)[O-])c2)c1	-2.9%	3.66%	1.98%	5.84%	-0.13%	37.96%
OCc1cc(O)c(CO)nn1	-17.8%	-1.67%	-7.33%	4.1%	-0.36%	1.1%
CC1=C(O)C(=O)C(c2c(C)cc(C)c(Br)c2C)=C(O)C1=O	15.91%	1.25%	4.64%	20.53%	19.7%	-3.3%
CC(C)NC(=O)c1ccc(C(C)C)cc1	10.05%	-9.59%	11.28%	-3.37%	-0.32%	-8.3%
c1ccc2c(c1)cnc1ccccc12 [PHENANTHRIDINE]	1.61%	-6.38%	4.54%	11.56%	4.34%	-7.16%
CC(=O)Nc1ccc(S(=O)(=O)N/N=c2/sc3ccccc3n2C)cc1N	12.5%	3.99%	3.58%	3.38%	-0.64%	-8.3%
CCOC(=O)c1cc[nH]c1CC(=O)NC	7.18%	12.41%	-1.94%	10.9%	1.71%	-10.3%
O=C1NCN(CCO)CN1	3.46%	-3.91%	8.55%	4.75%	0.72%	-3.9%
NC(=O)c1ccc(/N=N/c2c(O)c3ccccc3[nH]c2=O)cc1	1.45%	0.09%	1.38%	17.01%	24%	-1.63%
Sc1nccn1-c1ccccc1Cl	5.33%	14.25%	-3.3%	6.92%	3.82%	-5.04%
N#Cc1cc(-c2ccccc2)[nH]c1-c1nccc2ccccc12	-0.89%	-11.99%	7.81%	10.89%	17.5%	-6.55%
NC(CSC1(c2cccc3ccccc23)c2ccccc2-c2ccccc21)C(=O)O (stereo not given)	9.31%	-6.6%	9.55%	13.19%	7.56%	-2.74%
O=C(Nc1ccc2ccccc2c1)c1ccc(Cl)cc1Cl	8.36%	-2.05%	3.67%	-0.53%	-0.67%	-1.28%
CC(C)(C)CC(C)(C)N1CN=C(S)NC1	14.76%	8.83%	1.22%	6.38%	1.25%	-7.67%
COC(=O)CC1OCC=C2CN3CCC45C6=CC(=O)C(=O)C([N+](=O)[O-])=C6NC4C1C2CC35 (stereo not given)	12.88%	-13.17%	11.73%	18.83%	-2.29%	-2.47%
O=C(O)/C=C/C(=O)Nc1cccc2cccnc12	36.64%	-0.12%	28.31%	7.62%	8.39%	9.5%
C[C@]12CC[C@H](O)CC1=CC[C@@H]1[C@@H]2CC[C@]2(C)c3n[nH]cc3C[C@@H]12	17.35%	7.15%	13.22%	4.71%	-0.24%	-13.74%
Nc1nc2cc([N+](=O)[O-])ccc2[nH]1	15.13%	-11.46%	3.91%	4.78%	0.21%	-13.6%
CCOc1nc(OCC)c2cnn(C)c2n1	17.13%	-11.25%	5.79%	6.34%	3.82%	-3.08%
N#C/C(=C\c1cccnc1)c1ccc(Br)cc1	-11.66%	-1.77%	-11.06%	8.56%	35.8%	-4.26%
CCCCn1c(OC(=S)N(CC)CC)cc(C)nc1=S	3.12%	15.13%	-6.8%	13.25%	7.15%	-2.34%
COc1cc(CC(=O)C(=O)O)oc(=O)c1	12.14%	6.41%	-2.06%	12.51%	3.8%	-8.52%
c1ccc2nc(NN=C3CCCCC3)ccc2c1	9.39%	-16.84%	10.6%	9.11%	3.78%	-6.92%
